Holding throughout (assay): NCI-60 one-dose screen, 48 h (100 = growth as untreated, 0 = no growth, -100 = all killed)
Common to all, as to settings: 10 µM

The subject of experiment [1] is NCI-H23 lung.
Experiment [2] concerns NCI-H226 lung.
For experiment [3], the system named is NCI-H322M lung.
The test system of experiment [4] is HOP-62 NSCLC.
Experiment [5] relates to NCI-H460 lung.
Experiment [6] concerns HOP-92 NSCLC.
The test system of experiment [7] is NCI-H522 lung.
Experiment [8] has as its system A549/ATCC NSCLC.
The test system of experiment [9] is 786-0 renal.
Experiment [10] has as its system COLO 205 colon.
The test system of experiment [11] is DU-145 prostate.
In experiment [12] the test system is K-562 leukemia.
For experiment [13], the system named is MALME-3M melanoma.
Experiment [14] relates to MDA-MB-231 breast.
In experiment [15] the test system is RXF 393 renal.
Experiment [16] has as its system SF-268 CNS.
Experiment [17] has as its system SF-295 CNS.
Experiment [18] relates to SF-539 CNS.
The subject of experiment [19] is UACC-257 melanoma.
For experiment [20], the system named is M14 melanoma.

This is part of a sample that, as a whole, favours compounds with a hit. Of some 83,000 tested, about 20% had one in any assay.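 A percent growth of 40 corresponds to 60% growth inhibition; 0 means no net growth; -100 means all cells died. Active threshold: below 10.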 A number with no mark means an inactive call. The source made the active and inactive calls.

Turning to `COc1ccc(C2C=C(c3ccc(Cl)c(Cl)c3)N=C3SC(C)=CN32)cc1` (stereo not given), the growth is 92.2% in experiment [1]; 86.5% in [2]; 98.7% in [3]; 99.5% in [4]; 101% in experiment [5]; 98.7% in experiment [6]. The growth was 77.3% in [7]; 81.6% in [8]; 90.7% in experiment [9]; 104% in experiment [10]; 100% in experiment [11]; 83.2% in experiment [12]. The growth was 90.2% in experiment [13]; 101% in experiment [14]; 83% in experiment [15]; 97.2% in experiment [16]; 87.3% in experiment [17]; 95.7% in experiment [18]. Moreover, the growth in [19] was 109%; in [20] it was 97.3%.
Take `CCc1c(C)[nH]c(=O)c(C(N)=O)c1C#N`: the growth in [1] is 107%; in experiment [2] it was 117%; in experiment [3] it was 104%; in experiment [4], 96.7%; in [5], 106%; in experiment [6] it was 109%. For the same compound, the growth in experiment [7] was 80.5%; in [8] it was 89.4%; in experiment [9], 96.2%; in [10], 110%; in [11], 115%; in experiment [12], 114%. Further, the growth in experiment [13] was 103%; in [14], 102%; in experiment [15], 108%; in [16], 105%; in experiment [17] it was 98.1%; in experiment [18] it was 92.9%. Also, the results for the growth in [19] and in experiment [20] were 92.5% and 97.5%, respectively.
As to `C/C(=N\NC(=S)N1CCCC1)c1ccccn1`, the growth was 17% in experiment [1]; -7.28% (active) in experiment [2]; 6.18% (active) in [3]; 10% (active) in experiment [4]; 1.6% (active) in experiment [5]; 48.5% in [6]. The growth was 5.12% (active) in experiment [7]; 0.905% (active) in experiment [8]; 20% in [9]; 5.14% (active) in experiment [10]; 16.7% in experiment [11]; 7.97% (active) in [12]. In addition, the growth in experiment [13] is -8.16% (active); in experiment [14], 27.9%; in experiment [15] it was 21.5%; in experiment [16], 9.48% (active); in experiment [17], -6.83% (active); in experiment [18], 4.96% (active). The growth in [19] is -32.4% (active); in [20], 6.19% (active).
In the case of `FC(F)(F)c1ccc(-c2cnc(Cl)nc2NC2CCCCCC2)cc1`, the growth in experiment [1] was 25.8%; in experiment [2] it was 42.1%; in experiment [3] it was 71.1%; in experiment [4], 33.4%; in [5], 25.8%; in experiment [6], -28.4% (active). In addition, the growth in [7] is -6.08% (active); in experiment [8] it was 17.4%; in experiment [9] it was 40.1%; in experiment [10], 22%; in experiment [11], 59.7%; in [12], 11.9%. Further, the growth in [13] is -42.8% (active); in [14] it was 47.4%; in experiment [15], 31.3%; in [16] it was 39.4%; in [17] it was -45.6% (active); in experiment [18] it was 75.1%. For the same compound, the growth in [19] is -10.3% (active); in experiment [20] it was 21.8%.
As for `O=C(C=P(c1ccccc1)(c1ccccc1)c1ccccc1)c1ccc(Br)cc1`, the growth is 85.8% in experiment [1]; 96.5% in experiment [2]; 78.6% in experiment [3]; 125% in experiment [4]; 93% in [5]; 67.1% in experiment [6]. The growth is 59.5% in experiment [7]; 72.4% in experiment [8]; 97.9% in experiment [9]; 96% in experiment [10]; 90.5% in experiment [11]; 34.6% in experiment [12]. Besides, the growth in experiment [13] was 85.5%; in [14], 77.5%; in [15], 110%; in experiment [16], 93.5%; in experiment [17], 91.7%; in [18] it was 113%. For the same compound, the growth is 102% in experiment [19] and 94.1% in [20].
Turning to `Cc1cc(Cl)ccc1Nc1nc(C(F)(F)F)ccc1C(=O)N/N=C/c1ccccc1Cl`, the growth is 16.9% in experiment [1]; -12.4% (active) in experiment [2]; 9.54% (active) in experiment [3]; -6.31% (active) in [4]; 5.74% (active) in experiment [5]; -1.9% (active) in experiment [6]. The growth is -2.69% (active) in experiment [7]; 13.5% in experiment [8]; -40.1% (active) in experiment [9]; 4.36% (active) in experiment [10]; 36.4% in experiment [11]; 56.3% in [12]. The growth is 30% in experiment [13]; -15.5% (active) in [14]; 24.1% in [15]; 31.1% in experiment [16]; 8.72% (active) in experiment [17]; 6.63% (active) in [18]. Also, the growth was 6.87% (active) in experiment [19] and 9.99% (active) in [20].
For `COC(=O)[C@]12CC[C@@H](C)[C@H](C)[C@@H]1C1=CC[C@@H]3[C@@]4(C)CC(=O)[C@H](O)[C@@](C)(CO)[C@@H]4C(=O)C[C@@]3(C)[C@]1(C)CC2`, the growth is -14.2% (active) in [1]; -5.55% (active) in experiment [2]; 18.4% in experiment [3]; -21.5% (active) in [4]; -48.9% (active) in [5]; -22.5% (active) in experiment [6]. Also, the growth was -65.9% (active) in experiment [7]; -63.6% (active) in [8]; 0.121% (active) in experiment [9]; -64.6% (active) in experiment [10]; -44.4% (active) in experiment [11]; -69.5% (active) in [12]. Besides, the growth in experiment [13] is -35.2% (active); in experiment [14] it was -34.2% (active); in experiment [15] it was -41.4% (active); in experiment [16] it was 4.33% (active); in experiment [17], -0.778% (active); in experiment [18], 16.5%. Besides, the figures for the growth in experiment [19] and in experiment [20] were 7.73% (active) and 10.1%, respectively.

Values taken from PubChem BioAssay (NCI).
